The list is not random: actives were taken first. Their share in the collection is about 19%.
RORg inh – blocks mouse ROR gamma transcriptional activity; P51450; Drosophila S2 Gal4-RORgamma UAS-luciferase reporter, 20 h; Potency, µM (titrated, usually from 53.6 µM), inactives show at the highest dose activity change, negative = inhibition, actives largely listed as inhibitors; 310,000 tested, 5.4% active; note: nearly all actives have a fitted effect of over 60% in size
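Compounds are pin-transferred onto Drosophila Schneider cells expressing a copper-inducible Gal4–ROR gamma transactivation domain fusion. After 1 hr, copper sulfate is added to 700 uM final; luciferase is read 20 hr later.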
TDP1 cell CPT – DT40-hTDP1 cell growth loss with CPT. Potency, µM (top dose mostly 46.2 µM), for inactives: top-dose activity change, negative = growth inhibition, usual class: inhibitors. chicken DT40 Tdp1-/-;hTDP1 cells + 20 nM CPT, ATP luminescence, 48 h. 420,000 tested, 12% active; note: nearly all actives have a fitted effect of over 55% in size
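Chicken DT40 Tdp1-/- cells complemented with human TDP1, 400 cells/well, exposed to compounds plus 20 nM camptothecin for at least 48 h at 37 C; viability read as ATP content by CellTiter-Glo luminescence.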
VP16 counter – inhibits Gal4-VP16 luciferase reporter, ROR gamma counter-screen. Drosophila S2 Gal4-VP16 UAS-luciferase, luminescence, 20 h. Potency, µM (series often up to 53.6 µM), inactives show at the highest dose activity, negative = inhibition, actives largely listed as inhibitors. 310,000 tested, 3.5% active. AID 2546;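 note: Gal4-VP16 expression switched on by copper sulfate through the metallothionein promoter; nearly all actives have a fitted effect of over 50% in size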
DT40 TDP1 no CPT – qHTS for Inhibitors of human tyrosyl-DNA phosphodiesterase 1 (TDP1): qHTS in cells in absence of CPT. DT40 Tdp1-/- hTDP1 cells, no CPT, ATP luminescence, 48 h. Potency, µM (series often up to 46.2 µM), for inactives: at the highest dose activity change, negative = growth inhibition, usual class: inhibitors. 420,000 tested, 15% active; note: nearly all actives have a fitted effect of over 55% in size
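Chicken DT40 Tdp1-/- cells complemented with human TDP1, screened without camptothecin (DMSO vehicle only), 400 cells/well. Compounds pin-transferred, cells incubated at 37 °C for at least 48 hr. Growth read as ATP-dependent luminescence (CellTiter-Glo, 30 min at RT).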
TDP1 inh – TDP1 (human) enzyme inhibition | Q9NUW8 | 350,000 tested, 0.28% active | Potency, µM (series often up to 130 µM), for inactives: top-dose activity change, negative = inhibition, hits mostly inhibitors | recombinant TDP1, AlphaScreen DNA substrate cleavage; note: nearly all actives have a fitted effect of over 40% in size
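E. coli-derived human Tdp1, 1 nM final. Cpd preinc 15 min RT; substrate 15 nM final, 5 min RT; AS bead mix 10 ug/ml final, 10 min RT. Signal loss = tyrosine-FITC cleavage. No-enzyme wells = max signal.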
Numbers without * were called inactive; ? = inconclusive; . = no result shown; [ ] = dose if it differs, or a comment. Calls come from the whole dose curve; as a rule, active = well fitted curve in the direction sought with a large enough effect; inconclusive = small, poorly fitted or top-dose-only effect, or another doubt; inactive = no such curve, though single readings can be large; an effect the other way counts as inactive or inconclusive. % is set by controls: 0 for no effect and ±100 for the full control effect; potency is the fitted concentration of half-maximal effect.

SMILES	RORg inh	TDP1 cell CPT	VP16 counter	DT40 TDP1 no CPT	TDP1 inh
CC1CCCN(c2ccc(/C=C(\C#N)c3nn(-c4ccccc4)c(N)c3C#N)cc2[N+](=O)[O-])C1 (centres undefined)	16%	?	-14%	21µM*	6%
Cn1c(SCC(=O)NCCc2ccccc2)nc2c([nH]c3ccccc32)c1=O	10%	-4%	4%	-4%	-1%
Cc1ccccc1CNC(=O)Cc1ccccc1[N+](=O)[O-]	11%	-3%	18%	?	8%
CCN1CCN(C(=O)Cn2ncc3c4ccccc4n(Cc4c(C)cc(C)cc4C)c3c2=O)CC1	.	?	.	16µM*	0%
CCCCNC(=O)c1cc(Sc2ccc(OCC)cc2)nc2ccccc12	.	-30%	.	?	3%
Cc1ccc(NC(=O)CCC(=O)N/N=C/c2ccc(O)cc2O)cc1	-33%	15µM*	-5%	16µM*	.
CCc1nnc(NC(=O)CSc2ccc(-c3ccc(-n4cccn4)cc3)nn2)s1	.	-19%	.	-17%	.
CCOC(=O)c1ccc(N2CCCCC2)c(NS(=O)(=O)c2ccc(C)cc2)c1	25%	?	2%	21µM*	4%
O=C(Nc1ccc(F)c(Cl)c1)c1csc([C@@H]2O[C@H](CO)[C@H](O)[C@H](O)[C@H]2O)n1	.	1%	.	2%	.
FC(F)(F)c1cccc(N2CCN(c3ccc4nnc(-c5ccccc5)n4n3)CC2)c1	-28%	16µM*	-2%	?	4%
N#CC(/C(=N/S(=O)(=O)c1cccs1)c1ccccc1)c1nc2ccccc2[nH]1 (centres undefined)	-7%	-25%	0%	7.3µM*	7%
O=C(NC12CC3CC(CC(C3)C1)C2)c1ccc([N+](=O)[O-])o1	?	23µM*	?	23µM*	3%
COc1ccc(Cl)cc1NC(=O)CN1C(=O)NC(C)(Cc2ccc(OC)c(OC)c2)C1=O (centres undefined)	.	-16%	.	?	1%
Cc1cccc(NC(=O)CN2CCN(C(=O)CNC(=O)c3ccc(-c4ccccc4)cc3)CC2)c1C	.	4.6µM*	.	2.3µM*	.
COc1ccc(Cn2c(C(=O)O)c(CNCCc3cc(OC)ccc3OC)c3ccc(C)cc32)cc1	.	?	.	16µM*	11%
COc1cc(-c2noc(C)c2-c2ccc(N(C)C)nc2)cc(OC)c1OC	-32%	0.13µM*	2%	0.037µM*	.
N#Cc1cn(Cc2ccccc2)c2ccccc12	22%	-13%	-4%	-19%	.
Cc1cnnn1-c1ccc(C(=O)CCl)cc1	7%	2.3µM*	0%	2.6µM*	0%
CCCN(CCC)S(=O)(=O)c1ccc(C(=O)Nc2nc3c(s2)CCc2ccccc2-3)cc1	?	16µM*	-24%	15µM*	3%
Nc1ncnc2c1ncn2[C@@H]1O[C@H](COP(=O)(O)OP(=O)(O)OP(=O)(O)OP(=O)(O)OC[C@@H]2O[C@H](n3cnc4c(N)ncnc43)[C@@H](O)[C@H]2O)[C@@H](O)[C@H]1O	.	?	.	?	5%
O=C(Nc1ccc(Br)cc1)c1cc2ccccn2n1	-2%	4%	3%	5%	4%
Cc1ccc(N2C(=O)CS(=O)(=O)C23C(=O)N(Cc2cccc(F)c2)c2ccccc23)cc1Cl (centres undefined)	.	23µM*	.	23µM*	3%
CCOc1ccccc1NC(=O)CN(C)S(=O)(=O)c1cnc[nH]1	-4%	-7%	-9%	-7%	-1%
CCC1CCCCN1C(=O)COC(=O)c1ccc(Br)o1 (centres undefined)	.	-15%	.	2%	-3%
O=C(O)/C(=C\c1ccc(Cl)c([N+](=O)[O-])c1)c1ccc(S(=O)(=O)N2CCCCC2)s1	22%	22%	1%	-19%	7%
CCOC(=O)c1cc2c(ccn2-c2ccc(F)cc2)n1CC(=O)N1CCN(C(=O)c2ccco2)CC1	-5%	?	-7%	12µM*	-7%
O=C(N/N=C/c1cc(Cl)cc([N+](=O)[O-])c1O)c1ccccc1NS(=O)(=O)c1cccs1	2.8µM*	5%	10µM*	-5%	10%
